# FLuc counter: qHTS profiling assay for firefly luciferase inhibitor/activator using purifed enzyme and Km concentrations of substrates (counterscreen for miR-21 project). Luciferin 4-monooxygenase (Photinus pyralis), P08659. hit rate 6.9% among 360,000. AID 588342, 2011. purified FLuc, Km substrates, luminescence inhibition. Potency, µM (doses to about 57.5 µM), for the others: at the top dose activity change, negative = inhibition, most hits filed as inhibitors;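 further: plate controls were vehicle for no effect and reference inhibitor for full effect; nearly all actives have a fitted effect of over 55% in size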
# Target sequence (P08659 whole entry, looked up): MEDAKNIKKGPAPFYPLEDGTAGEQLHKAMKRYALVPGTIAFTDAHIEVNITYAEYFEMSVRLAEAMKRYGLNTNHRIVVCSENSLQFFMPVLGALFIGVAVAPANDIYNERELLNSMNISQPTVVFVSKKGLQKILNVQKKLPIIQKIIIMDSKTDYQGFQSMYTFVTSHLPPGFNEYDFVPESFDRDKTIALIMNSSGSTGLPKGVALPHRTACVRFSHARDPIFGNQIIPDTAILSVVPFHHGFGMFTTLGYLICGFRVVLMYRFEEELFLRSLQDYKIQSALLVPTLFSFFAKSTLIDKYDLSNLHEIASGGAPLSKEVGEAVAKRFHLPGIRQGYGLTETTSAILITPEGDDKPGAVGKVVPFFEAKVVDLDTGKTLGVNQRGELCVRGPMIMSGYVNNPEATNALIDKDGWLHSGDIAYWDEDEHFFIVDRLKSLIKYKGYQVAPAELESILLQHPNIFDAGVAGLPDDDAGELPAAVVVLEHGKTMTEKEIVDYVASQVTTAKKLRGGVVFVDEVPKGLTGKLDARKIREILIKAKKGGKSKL
#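 Biochemical qHTS of compounds, final roughly 60 µM downward over six points, against 10 nM purified firefly luciferase using Km concentrations of substrates (10 uM D-luciferin, 10 uM ATP) in Tris acetate pH 7.5 buffer; luminescence output.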
# ELG1 genotox: qHTS screen for small molecules that induce genotoxicity in human embryonic kidney (HEK293T) cells expressing luciferase-tagged ELG1; HEK293T ELG1-luciferase reporter, luminescence, 16 h; Potency, µM (doses to about 46 µM), for the others: at the highest dose activity change, positive = activation, actives largely listed as activators; hit rate 1.3% among 330,000; AID 504466, 2011; further: % of control where 0% means no effect; nearly all actives have a fitted effect of over 60% in size
#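 Step 1: seed 2,000 HEK293T ELG1-luciferase cells per well. Step 2: add compound or DMSO, incubate 16 hr at 37 °C. Step 3: ONE-Glo, 30 min at room temperature, read luminescence.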
# KinaseGlo FLuc: Counterscreen for Luciferase (Kinase-Glo TM) Inhibition. Kinase-Glo luciferase, ATP luminescence, 8 min. Potency, µM (series often up to 38.3 µM), for the others: top-dose activity change, negative = inhibition, hits mostly inhibitors. AID 1379, 2008. hit rate 0.28% among 200,000. Luciferin 4-monooxygenase (Photuris pensylvanica), Q27757; further: on the % scale 0 is the no-effect control and ±100 the full control effect; nearly all actives have a fitted effect of over 60% in size
#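 Luminescence was the read-out, taken after 8-minute incubation at ambient temperature. Luciferase turned over luciferin with 10 uM ATP in imidazole pH 7.2 buffer containing KCl, MgCl2, Tween 20 and BSA.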
# NPC1 prom act: qHTS Assay for NPC1 Promoter Activators | Huh7 NPC1 promoter luciferase reporter, 24 h | hit rate 2.4% among 320,000 | Potency, µM (highest dose often 9.22 µM), inactives show top-dose activation, usual class: activators; further: % of control where 0% means no effect; nearly all actives have a fitted effect of over 60% in size
#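 Compounds in DMSO were transferred onto Huh7 NPC1-luciferase reporter cells pre-incubated 2 h; after 24 h at 37 °C, Amplite reagent was dispensed and luminescence recorded 10 min later.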
# SMN2 splice up: qHTS Assay for Enhancers of SMN2 Splice Variant Expression; HEK293 SMN2-luciferase splicing reporter, luminescence, 30-36 h; Potency, µM (highest dose often 46.1 µM), without a hit: at the highest dose activity change, positive = activation, hits mostly activators; hit rate 2.8% among 210,000; AID 1458, 2008; further: % of control where 0% means no effect; nearly all actives have a fitted effect of over 55% in size
#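 HEK293 cells carry an SMN2 […]–luciferase reporter in which exon 7 inclusion puts luciferase in frame. Cells were plated 10-12 h before compound addition, then incubated 30-36 h at 37C. ONE-Glo luminescence was read; sodium butyrate at 4.5 mM final served as control.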
# Rab9 prom act: qHTS Assay for Rab9 Promoter Activators; Huh7 Rab9 promoter-luciferase reporter, luminescence, 24 h; Potency, µM (highest dose often 9.22 µM), without a hit: at the highest dose activation, negative = inhibition, usual class: activators; hit rate 2.8% among 320,000; AID 485297, 2010; further: % of control where 0% means no effect; nearly all actives have a fitted effect of over 60% in size
#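 Luminescence from Amplite-detected luciferase (10 minutes, ambient) reports Rab9 promoter activation. Before that, stable Rab9-luciferase Huh7 cells (1500/well, reduced-serum OP-MEM I plus 10% FBS) were exposed to compound for 24 hours at 37C.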
# * = called active by the depositor; ? = inconclusive; . = not tested or not shown; [ ] = another dose, or the depositor's remark. Compounds with a hit are over-represented: about 7.5% of the library has one in this group of screens. The call rests on the fitted dose curve; in most records, active means well fitted curve in the direction sought with a large enough effect; inconclusive means small, poorly fitted or top-dose-only effect, or another doubt; inactive means no such curve, though single readings can be large; an effect the other way counts as inactive or inconclusive. Potency means the concentration at half of the fitted maximal effect.
SMILES,FLuc counter,ELG1 genotox,KinaseGlo FLuc,NPC1 prom act,SMN2 splice up,Rab9 prom act
Cc1ccccc1-c1nnc(-c2ccc(Br)cc2)o1,?,9.2µM*,-30%,?,?,?
COc1cccc(Cn2c(CNC(=O)Cc3cccc(C)c3)nc3cccnc32)c1,-4%,.,.,.,.,.
COc1ccc2c(c1)O[C@@H](c1ccc3c(c1)OCO3)[C@H](OC(=O)NCc1ccc3c(c1)OCO3)C2=O,.,.,0%,.,6%,.
O=C(Nc1cccc(-c2nc3ccccc3[nH]2)c1)c1ccccn1,13µM*,-19%,.,14%,.,16%
CCOc1cc(C2NC(=O)NC(C)=C2C(=O)OCC2CCCCC2)ccc1O (stereo not given),-2%,0%,.,-4%,.,4%
O=C(N/N=C/c1ccccc1Cl)c1n[nH]c2c1CCCC2,0.21µM*,0.29µM*,3.2µM*,0.63µM*,0.35µM*,?
CCCCCCCC(=O)NN=C1CCN(Cc2ccccc2)CC1,-1%,1%,1%,0%,-7%,-2%
O=C(Nc1cccc(-c2nc3ccccc3o2)c1)C(F)(F)F,?,.,.,.,2%,.
CCOC(=O)C(=O)Nc1ccccc1C(=O)NCc1ccccc1,8%,0%,-1%,-1%,-21%,2%
CCCCC(=O)OCC(=O)c1[nH]c(C)c(C(=O)OCC)c1C,1.9µM*,12%,-5%,0%,27%,-1%
CSc1nncc(/C(C)=N\Nc2cccc(C)c2)n1,-5%,7%,-7%,5%,-14%,9%
CC(C)(C)c1ccc(C(=O)NCCCNC(=O)c2ccco2)cc1,15µM*,2%,.,-4%,.,1%
O=S(=O)(NCCSc1ccccn1)c1ccc(Br)cc1,-8%,4%,-3%,3%,.,2%
Cc1cn2c(=O)cc(COc3cccc(NC(=O)c4ccccc4Cl)c3)nc2s1,-10%,.,.,.,5%,.
O=C(COC(=O)C1CC1)Nc1ccc(Oc2ccccc2)cc1,21µM*,-2%,-5%,-2%,6%,?
Cc1cc(C)nc(NC(=O)/C=C/c2cccs2)c1,13µM*,?,.,?,.,3.5µM*
O=C(COC(=O)c1ccc(O)cc1)Nc1ccc(Cl)cc1,-20%,-2%,2%,-2%,1%,-3%
O=C(CSc1cn(Cc2ccccc2)c2ccccc12)NCc1ccc(F)cc1,2%,0%,1%,-8%,-24%,-14%
O=c1c(C(c2ccccc2)c2c(O)sc3ccccc3c2=O)c(O)sc2ccccc12,12µM*,-17%,-1%,1%,-25%,-3%
CC1=C(C(=O)Nc2cccnc2)C(c2ccccc2)n2nc(SCc3ccccc3)nc2N1 (stereo not given),-7%,.,.,.,3%,.
O=C(N/N=C/C(Br)=C/c1ccccc1)c1n[nH]c2c1CCC2,2.7µM*,?,11%,?,10µM*,0%
Cc1ccc(Cc2cn3cc(-c4ccc(F)cc4)nc3s2)cc1,0.76µM*,.,.,.,?,.
Cc1cccc(Nc2ncc3c(n2)CC(c2ccco2)CC3=O)c1 (stereo not given),2%,0%,0%,-2%,10%,0%
COc1ccc2nc(NCCO)[nH]c2c1,5%,0%,-2%,0%,7%,-1%
O=c1[nH]c(=O)n([C@@H]2O[C@H](CO)[C@@H](O)[C@H]2O)cc1F,.,.,2%,.,.,.
SMILES,FLuc counter,ELG1 genotox,KinaseGlo FLuc,NPC1 prom act,SMN2 splice up,Rab9 prom act
CCOC(=O)Nc1sc2c(c1C(N)=O)CCC(C)C2 (stereo not given),?,13%,-1%,1%,.,9%
COc1ccc(Nc2nc(N)nc(N)c2S(=O)(=O)c2ccccc2)cc1,3%,.,.,.,-19%,.
CCc1cc(CNC(=O)CCc2nnc(CCCc3ccccc3)o2)on1,19µM*,18µM*,0%,?,16µM*,3.5µM*
CC(C(=O)Nc1ccc(C(=O)O)cc1)N1C(=O)c2ccccc2C1=O (stereo not given),0%,0%,1%,3%,3%,-2%
Cc1cccc(Nc2nnc(SCC3CCCCO3)s2)c1C (stereo not given),9.5µM*,2%,-3%,?,?,19%
Cc1ccccc1CNC(=O)c1ccccc1NC(=O)c1nsc2ccccc12,-19%,.,.,.,.,.
CC(=O)Nc1sc(N/N=C/c2ccc(N(C)C)cc2)nc1-c1ccc(C)cc1,6.7µM*,?,.,24%,.,24%
Cc1csc2c(N3CCN(C(=O)c4ccc(C(C)(C)C)cc4)CC3)ncnc12,27µM*,5%,.,-6%,.,-4%
Brc1ccc(N/N=C(/N=Nc2nn[nH]n2)c2ccccc2)cc1,19µM*,-2%,?,-31%,-117%,-41%
COC(=O)c1ccccc1OCC(=O)NC1CCCCC1,?,21µM*,-1%,16%,5%,23%
CC(C)(C)C(CN1CCCC1)OC(=O)c1ccccc1 (stereo not given),1%,-1%,.,3%,.,0%
Cc1nn(C)c(C)c1C(C)NC(=O)c1cc(COc2ccc(F)c(F)c2)on1 (stereo not given),21µM*,15%,.,?,.,?
Cc1ccc(N=C2NC(=O)/C(=C\c3cccs3)S2)cc1C,?,14%,-6%,13%,3.5µM*,23%
Cc1ccc(CN2CCC(CNc3ncnc4onc(-c5ccc(F)cc5)c34)CC2)cc1,0%,.,.,.,.,.
O=c1[nH]c2ccccc2nc1CCc1ccccc1,-9%,?,-2%,?,?,3.2µM*
